# A selection: hits, their analogues and other compounds. The true share with any hit is near 4.6%.
# tim23-1 inh – growth inhibitors of tim23-1 mutant yeast, primary screen, luminescence, uHTS | S. cerevisiae tim23-1 growth, BacTiter-Glo luminescence, 24 h | inhibition, % at 20 µM | hit rate 1.3% among 330,000;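 active means growth inhibition of the mutant yeast at or above 50%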;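 further: temperature-sensitive mutant grown at 25 °C; plate controls were DMSO-treated mutant yeast for no effect and medium wells lacking yeast for full effect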
# V-ATPase pHluor – regulators of yeast V-ATPase proton pumping, primary screen, pHLuorin cytosolic pH fluorescence. S. cerevisiae. response, % at 10 µM. hit rate 0.37% among 350,000. AID 504577, 2011; in the data active means response mostly above about 7.3%, no sharp cut-off; inactive means mostly below about 5.4%; further: actives read high
# PfHsp90 set2 – growth inhibition of PfHsp90-expressing yeast, primary screen, antimalarial PfHsp90 inhibitor project, S. cerevisiae, BacTiter-Glo luminescence, single point, set 2. inhibition, % at 9.4 µM. hit rate 0.32% among 310,000. BacTiter-Glo ATP, 48 h; yeast lacking PDR1 and PDR3 efflux regulators;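 active means every replicate shows inhibition above about 80%, whatever the replicate mean, limit read from the data; inconclusive means mean inhibition reaches the set limit but some replicate falls short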;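 further: 0% = DMSO neutral controls and 100% = 20 µM radicicol positive controls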
# tim10-1 inh – growth inhibitors of tim10-1 mutant yeast, primary screen, luminescence, uHTS; S. cerevisiae tim10-1 ts strain growth, BacTiter-Glo, 24 h; inhibition, % at 20 µM; hit rate 2.2% among 330,000;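 active means inhibition of at least 40%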;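 further: mutant grown at 25 °C; 0% = DMSO wells with yeast and 100% = wells holding no yeast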
# SKKanGAS inh – S. pyogenes SKKanGAS growth inhibitors in kanamycin, primary screen, streptokinase expression inhibitor project, SKKanGAS strain, BacTiter-Glo luminescence. 6 h. inhibition, % at 7.5 µM. hit rate 1.3% among 300,000. AID 1662, 2009;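 active means mean replicate score, as percent of positive control median, at least 50; inconclusive means mean below 50 but one replicate at or above 50; inactive means mean and every replicate below 50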;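 further: strain carries kanamycin resistance gene driven by streptokinase promoter and grows in 40 µg/ml kanamycin; loss of luminescence reflects streptokinase promoter inhibition or plain growth inhibition; 0% = median of DMSO wells and 100% = positive control at its reference dose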
# TIM10 inh – growth inhibitors of isogenic TIM10 control yeast, primary screen, counter-screen for tim10-1 yeast inhibitor project, luminescence, uHTS; S. cerevisiae TIM10 strain growth, BacTiter-Glo luminescence, 24 h; inhibition, % at 10 µM; hit rate 1.4% among 330,000; AID 463195, 2010;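 active means inhibition of 40% or more at the single tested concentration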;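 further: wild-type TIM10 isogenic control strain grown at permissive 25 °C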
# TIM10 conf – growth inhibitors of wild-type TIM10 yeast, confirmation, counter-screen for tim10-1 synthetic lethality project, single concentration, luminescence, S. cerevisiae; hit rate 63% among 4,600; inhibition, % at 10 µM; S. cerevisiae tim10 strain growth, BacTiter-Glo luminescence, 24 h; AID 463215, 2010; shares compounds with TIM10 inh;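 active means inhibition of yeast growth at or above a set limit in either of two replicates at 10 µM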;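 further: this counterscreen used the strain with wild-type TIM10; 0% = yeast with DMSO and 100% = medium wells lacking yeast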
# An asterisk follows results filed as active; ? = inconclusive; / = no result given.
SMILES,tim23-1 inh,V-ATPase pHluor,PfHsp90 set2,tim10-1 inh,SKKanGAS inh,TIM10 inh,TIM10 conf
Cc1ccc(N/N=C(\C#N)C(N)=S)cc1C,30.3,0.1,-22.4,37.7,-3.3,42.2*,25.9
CCOc1ccc(N2C(=O)CC(N3CCC(O)(c4ccc(Br)cc4)CC3)C2=O)cc1 (stereo not drawn),24.4,-0.2,?,38.7,3.9,15.5,/
O=C(Nc1ccc([N+](=O)[O-])cc1)C1COc2ccccc2O1 (stereo not drawn),12.1,-1.8,3.1,17.7,-3.4,-11.4,/
O=C(CNc1cccc(S(=O)(=O)N2CCOCC2)c1)N1CCc2ccccc21,9.0,-2.0,23.9,8.0,1.1,-8.2,/
Nc1nnc(SCCCC(=O)c2ccc(Br)cc2)s1,6.3,0.7,9.5,11.4,-2.2,40.1*,-1.6
O=[N+]([O-])c1cnc(Sc2ccncn2)c([N+](=O)[O-])c1,/,2.2,/,/,/,/,/
Cc1cc(NCC2CCCO2)n2c(nc3ccccc32)c1C#N (stereo not drawn),25.9,1.4,8.5,37.3,5.1,22.1,/
CC(C)Cc1nc(N2CCN(C(=O)C(C)C)CC2)c(C#N)c2c1CCC2,30.7,-3.7,4.7,18.9,-2.6,12.1,/
CN1C(=O)/C(=N\OC(=O)c2cccc3ccccc23)c2ccccc21,-4.7,-0.1,-16.0,-53.3,2.4,38.4,/
CC(C)(C)NC(=O)C(c1cccs1)N(CC1CCCO1)C(=O)c1ccc(-c2ccccc2)[nH]1 (stereo not drawn),32.7,2.5,0.9,25.3,3.1,41.7*,-10.6
C=CCn1c(-c2csc3c2CCC(C)C3)n[nH]c1=S (stereo not drawn),26.8,7.4,-9.7,29.9,7.7,43.0*,-3.0
N#Cc1cc(C#N)c(N2CCN(c3cccc(Cl)n3)CC2)nc1N,37.9,-1.9,-5.2,11.5,6.6,41.0*,17.8
COc1nccc(C(F)(F)F)c1C(=O)NC(=O)Nc1c(C)cccc1C,13.0,-0.3,0.0,7.3,25.4,40.3*,5.5
COc1ccc(CCNc2oc(COc3ccc(F)cc3)nc2C#N)cc1,35.4,2.4,-14.5,26.4,/,42.6*,36.5*
Cc1c2ccccc2nc2c(F)c(N(C)C)c(F)c(F)c12,28.0,4.6,-11.8,21.2,-7.3,-0.6,/
Nc1c(C(=O)Nc2ccc3c(c2)OCCO3)nnn1Cc1cccc(Cl)c1,23.0,0.1,/,17.1,22.2,11.4,/
c1ccc(-c2nnc3sc(CN4CCc5ccccc54)cn23)cc1,46.9,3.5,8.7,12.5,9.2,42.4*,21.8
CC(C)C[C@@H](CN)NC(=O)c1nc[nH]c1C(=O)N[C@@H](C)C(=O)CNC[C@H](C)NC(=O)c1nc[nH]c1C(=O)N[C@@H](CC(=O)O)C(=O)O,/,-0.5,3.7,/,/,/,/
COc1ccc(CN2CCN(Cc3ccc4cc(F)ccc4n3)CC2CCO)c(C)c1C (stereo not drawn),13.1,-0.8,-1.2,14.0,-4.6,-0.8,/
NC(=NCCc1c[nH]c2ccccc12)NC(=O)c1ccc(F)cc1,-1.1,-0.2,12.3,16.8,-2.8,0.1,/
CCC(C)(C)n1nnnc1C(c1ccc2ncccc2c1)N1CCCCCC1 (stereo not drawn),41.5,3.4,-18.2,35.4,3.4,42.9*,-22.0
COc1ccc(NC(=O)C2C3C=CC4(O3)C2C(=O)N(CCN2CCCCC2C)C4C(=O)NC2CCCCC2)cc1 (stereo not drawn),7.0,-0.9,8.0,-5.4,1.0,-17.6,/
O=C(O)c1ccc(NC(=O)C2(c3ccccc3)CCCC2)cc1,3.6,0.8,8.1,3.4,-4.7,-15.7,/
CCN1C/C(=C/c2ccc(OC)c(O)c2)C(=O)/C(=C/c2ccc(OC)c(O)c2)C1,39.8,9.3,10.4,27.4,0.6,49.6*,44.8*
COc1cc2ccccc2cc1C(=O)N/N=C/c1cccs1,/,0.5,/,/,/,/,/
SMILES,tim23-1 inh,V-ATPase pHluor,PfHsp90 set2,tim10-1 inh,SKKanGAS inh,TIM10 inh,TIM10 conf
CCOC(=O)C(Cc1cc(N)c(Oc2ccc(OC)cc2)c(N)c1)NC(C)=O (stereo not drawn),/,-1.9,/,/,/,/,/
CC(C)c1ccc(NC(=O)Cc2cn(C)c3ccccc23)cc1,33.5,5.8,-14.1,26.1,-8.9,47.1*,31.6*
Cn1nc(C(F)(F)F)c2cc(C(=O)Nc3ccc(F)cc3F)sc21,-11.0,0.8,21.6,-5.8,-7.5,1.2,/
CCc1ccc(N2CC(C(=O)Nc3cccc(C(=O)NC4CC4)c3)CC2=O)cc1 (stereo not drawn),1.4,-1.1,-8.1,14.7,/,2.6,/
O=C(Nc1cccc(F)c1)c1cc(S(=O)(=O)NCCC2=CCCCC2)ccc1F,39.5,0.4,-14.6,33.8,9.5,41.9*,-31.4
CCOc1ccc(CN(C(=O)c2cc(=O)c3cc(C)cc(C)c3o2)C2CCS(=O)(=O)C2)cc1 (stereo not drawn),9.8,2.1,16.6,7.2,-6.0,6.4,/
COc1cc(N(C(C)=O)c2ccc(O)c(C(=O)O)c2)c2ncccc2c1,/,-0.3,/,/,/,/,/
COc1ccc(CNC(=O)O[C@H]2C[C@@H]3C(=O)N(c4ccccc4)C(=O)[C@@H]3[C@@H]3CN(S(=O)(=O)c4ccc(C)cc4)C[C@]23O)cc1OC,/,-0.1,/,/,/,/,/
CCCCOc1cccc(/C=N/NC(=O)c2csc(C)c2C)c1,16.6,3.3,-14.8,31.5,9.2,47.9*,27.1
C[C@]12C(=O)N(c3ccccc3)C(=O)N1[C@H]1c3ccccc3OC[C@@H]1[C@H]2c1ccccc1,46.0,-1.8,-44.6,27.6,/,41.8*,46.7*
O=C(c1ccc(Cl)c([N+](=O)[O-])c1)N1CCN(Cc2ccc3c(c2)OCO3)CC1,4.3,0.0,6.7,-9.3,-1.4,-1.2,/
O=C1OC(c2ccccc2)=C/C1=C/c1cccs1,42.9,0.4,0.3,12.3,-2.9,46.3*,-35.2
CCn1c(/C=C/c2ccccc2)nc2ccccc21,38.1,0.4,13.1,32.5,0.6,11.1,/
Cc1ccc(C(=O)C(C(=O)/C=C/c2ccccc2)=C2SCCCS2)cc1,31.6,-2.6,18.6,36.7,-2.2,51.7*,-16.1
O=c1c2ccccc2sc2ccccc12,/,-1.1,/,/,/,/,/
COc1cc(/C=C(\C#N)C(=O)Nc2cccc3ncccc23)cc(OC)c1OC,47.2,1.0,-8.6,39.4,4.0,42.0*,-19.0
CCOC(=O)c1nnc(-c2ccccc2)nc1NCc1ccc(Cl)cc1,32.4,1.3,-12.0,34.9,42.3,18.3,/
On1onc2c3cc(-c4ccccc4)nc3ccc21,23.7,1.1,-9.6,36.0,/,61.1*,52.9*
N#Cc1cn(-c2cccc(C(F)(F)F)c2)c(=O)[nH]c1=O,7.7,-1.3,14.6,0.2,3.5,4.2,/
